# Results published in PubChem BioAssay AID1159580 (chemical genetic matrix, 2015).
# In all, about 5,500 compounds went through this assay and about 2,000 (36%) were called active. Roughly 18% stayed inconclusive and do not appear here. This is one part of the list. A number with no mark means an inactive call. Rule as the data show it: active = normalized growth mostly below about 0.91 (no sharp cut-off); inconclusive = no clear call, values can overlap the other calls; inactive = mostly above about 0.92.
# Assay: chemical genetic growth profiling, strain panel (AID 1159580);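 also: tested at 20 µM; growth read once vehicle control cultures reached saturation at 30 °C; 1 = growth at the plate median or of vehicle wells; lower values mean less growth of the strain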
# Conditions: growth OD
# [1] = S. cerevisiae deletion strains, locus YAL013W, strain DEP1, active compounds read low
# [2] = S. cerevisiae deletion strains, locus YBR229C, strain ROT2, active compounds read low
# [3] = S. cerevisiae deletion strains, locus YDL101C, strain DUN1, active compounds read low
# [4] = S. cerevisiae deletion strains, locus YDR150W, strain NUM1, active compounds read low
# [5] = S. cerevisiae deletion strains, locus YEL061C, strain CIN8, active compounds read low
# [6] = S. cerevisiae deletion strains, locus YGR078C, strain PAC10, active compounds read low
# [7] = S. cerevisiae deletion strains, locus YHR030C, strain SLT2, active compounds read low
# [8] = S. cerevisiae deletion strains, locus YHR087W, strain rtc3, active compounds read low
# [9] = S. cerevisiae deletion strains, locus YJL187C, strain SWE1, active compounds read low
# [10] = S. cerevisiae deletion strains, locus YJR043C, strain POL32, active compounds read low
# [11] = S. cerevisiae deletion strains, locus YJR075W, strain HOC1, active compounds read low
# [12] = S. cerevisiae deletion strains, locus YKL190W, strain CNB1, active compounds read low
# [13] = S. cerevisiae deletion strains, locus YLR039C, strain RIC1, active compounds read low
# [14] = S. cerevisiae deletion strains, locus YLR058C, strain SHM2 (second series), active compounds read low
# [15] = S. cerevisiae deletion strains, locus YLR085C, strain ARP6, active compounds read low
# [16] = S. cerevisiae deletion strains, locus YLR262C, strain YPT6, active compounds read low
# [17] = S. cerevisiae deletion strains, locus YML094W, strain GIM5, active compounds read low
# [18] = S. cerevisiae deletion strains, locus YMR219W, strain ESC1, active compounds read low
# [19] = S. cerevisiae deletion strains, locus YMR263W, strain SAP30, active compounds read low
# [20] = S. cerevisiae deletion strains, locus YMR307W, strain GAS1, active compounds read low
# [21] = S. cerevisiae deletion strains, locus YNL153C, strain GIM3, active compounds read low
# [22] = S. cerevisiae deletion strains, locus YNL298W, strain CLA4 (second series), active compounds read low
# [23] = S. cerevisiae deletion strains, locus YNL322C, strain KRE1, active compounds read low
# [24] = S. cerevisiae deletion strains, locus YNR030W, strain Alg12, active compounds read low
# [25] = S. cerevisiae deletion strains, locus YOL006C, strain TOP1, active compounds read low
# [26] = S. cerevisiae deletion strains, locus YPL055C, strain LGE1, active compounds read low
# [27] = S. cerevisiae deletion strains, locus YPL241C, strain CIN2, active compounds read low
# [28] = S. cerevisiae deletion strains, locus YPR135W, strain CTF4, active compounds read low
compound,measurement,setting,value
CN1C/C(=C\c2ccccc2Cl)C(=O)/C(=C/c2ccccc2Cl)C1,normalized growth,[1],0.953
same,normalized growth,[2],0.911 (active)
same,normalized growth,[3],0.825 (active)
same,normalized growth,[4],0.942
same,normalized growth,[5],0.699 (active)
same,normalized growth,[6],0.873 (active)
same,normalized growth,[7],0.27 (active)
same,normalized growth,[8],0.888 (active)
same,normalized growth,[9],0.942
same,normalized growth,[10],0.971
same,normalized growth,[11],0.831 (active)
same,normalized growth,[12],0.789 (active)
same,normalized growth,[13],0.447 (active)
same,normalized growth,[14],0.958
same,normalized growth,[15],0.462 (active)
same,normalized growth,[16],0.655 (active)
same,normalized growth,[17],0.691 (active)
same,normalized growth,[18],0.909 (active)
same,normalized growth,[19],0.937
same,normalized growth,[20],0.419 (active)
same,normalized growth,[21],0.958
same,normalized growth,[22],0.523 (active)
same,normalized growth,[23],0.957
same,normalized growth,[24],0.756 (active)
same,normalized growth,[25],0.562 (active)
same,normalized growth,[26],0.92
same,normalized growth,[27],0.676 (active)
same,normalized growth,[28],0.422 (active)
CN(C)/C=C1\C(=O)c2ccccc2N(C)S1(=O)=O,normalized growth,[1],1
same,normalized growth,[2],0.994
same,normalized growth,"S. cerevisiae deletion strains, locus YCL061C, strain MRC1, active compounds read low",0.999
same,normalized growth,[3],0.999
same,normalized growth,"S. cerevisiae deletion strains, locus YDL134C, strain PPH21, active compounds read low",0.987
same,normalized growth,[4],1.02
same,normalized growth,[5],1.01
same,normalized growth,[6],0.982
same,normalized growth,[7],0.907
same,normalized growth,[8],0.954
same,normalized growth,[10],0.989
same,normalized growth,[11],0.949
same,normalized growth,[12],1.01
same,normalized growth,[13],0.84
same,normalized growth,[14],0.983
same,normalized growth,[15],1.06
same,normalized growth,[16],0.906
same,normalized growth,[17],1.02
same,normalized growth,[18],1
same,normalized growth,[19],1
same,normalized growth,[20],0.859
same,normalized growth,[21],0.997
same,normalized growth,[22],0.97
same,normalized growth,[23],0.999
same,normalized growth,[24],0.98
same,normalized growth,[25],0.946
same,normalized growth,[26],1.13
same,normalized growth,[27],1.01
same,normalized growth,[28],0.761
same,normalized growth,"S. cerevisiae strains, strain wild type, active compounds read low",0.991
O=C(Nc1ccccc1C(=O)Nc1ccc(Br)cc1)c1ccccc1,normalized growth,[1],1.01
same,normalized growth,[2],1.02
same,normalized growth,[3],1.05
same,normalized growth,[4],1
same,normalized growth,[5],0.998
same,normalized growth,[6],1.02
same,normalized growth,"S. cerevisiae deletion strains, locus YGR229C, strain SMI1, active compounds read low",1.03
same,normalized growth,[7],1.03
same,normalized growth,[8],1.03
same,normalized growth,[9],1.01
same,normalized growth,[10],1.03
same,normalized growth,[11],0.997
same,normalized growth,[12],1.03
same,normalized growth,[13],1.02
same,normalized growth,[14],1.02
same,normalized growth,[15],1
same,normalized growth,[16],1.03
same,normalized growth,[17],1.01
same,normalized growth,[18],1.01
same,normalized growth,[19],1.03
same,normalized growth,[21],1.03
same,normalized growth,[22],1.06
same,normalized growth,[23],1.02
same,normalized growth,[24],1.02
same,normalized growth,[26],1.08
same,normalized growth,[27],1.01
same,normalized growth,[28],1.17
O=C(C=C(O)c1ccc(Br)cc1)C(=O)Nc1ccccc1,normalized growth,"S. cerevisiae deletion strains, locus YAR019C, strain CDC15, active compounds read low",0.489 (active)
same,normalized growth,"S. cerevisiae deletion strains, locus YBL105C, strain PKC1, active compounds read low",0.637 (active)
same,normalized growth,"S. cerevisiae deletion strains, locus YBR135W, strain CKS1, active compounds read low",0.686 (active)
same,normalized growth,"S. cerevisiae deletion strains, locus YBR136W, strain MEC1, active compounds read low",0.851 (active)
same,normalized growth,"S. cerevisiae deletion strains, locus YBR160W, strain CDC28, active compounds read low",0.893 (active)
same,normalized growth,"S. cerevisiae deletion strains, locus YDL017W, strain CDC7, active compounds read low",0.683 (active)
same,normalized growth,"S. cerevisiae deletion strains, locus YDL028C, strain MPS1, active compounds read low",0.834 (active)
same,normalized growth,[3],0.379 (active)
same,normalized growth,"S. cerevisiae deletion strains, locus YDL108W, strain KIN28, active compounds read low",0.874 (active)
same,normalized growth,"S. cerevisiae deletion strains, locus YDL132W, strain cdc53, active compounds read low",0.76 (active)
same,normalized growth,"S. cerevisiae deletion strains, locus YDL214C, strain PRR2, active compounds read low",0.145 (active)
same,normalized growth,"S. cerevisiae deletion strains, locus YDR052C, strain DBF4, active compounds read low",0.849 (active)
same,normalized growth,"S. cerevisiae deletion strains, locus YDR054C, strain cdc34, active compounds read low",0.581 (active)
same,normalized growth,"S. cerevisiae deletion strains, locus YDR226W, strain ADK1, active compounds read low",0.869 (active)
same,normalized growth,"S. cerevisiae deletion strains, locus YDR477W, strain SNF1, active compounds read low",0.105 (active)
same,normalized growth,"S. cerevisiae deletion strains, locus YER123W, strain YCK3, active compounds read low",0.124 (active)
same,normalized growth,"S. cerevisiae deletion strains, locus YER133W, strain GLC7, active compounds read low",0.229 (active)
same,normalized growth,"S. cerevisiae deletion strains, locus YFL009W, strain cdc4, active compounds read low",0.7 (active)
same,normalized growth,"S. cerevisiae deletion strains, locus YFL029C, strain CAK1, active compounds read low",0.439 (active)
same,normalized growth,"S. cerevisiae deletion strains, locus YFR003C, strain YPI1, active compounds read low",0.718 (active)
same,normalized growth,"S. cerevisiae deletion strains, locus YFR019W, strain FAB1, active compounds read low",0.128 (active)
same,normalized growth,"S. cerevisiae deletion strains, locus YFR028C, strain CDC14, active compounds read low",0.448 (active)
same,normalized growth,"S. cerevisiae deletion strains, locus YGR040W, strain KSS1, active compounds read low",0.109 (active)
same,normalized growth,"S. cerevisiae deletion strains, locus YGR052W, strain FMP48, active compounds read low",0.132 (active)
same,normalized growth,"S. cerevisiae deletion strains, locus YGR092W, strain DBF2, active compounds read low",0.104 (active)
same,normalized growth,[7],0.148 (active)
same,normalized growth,"S. cerevisiae deletion strains, locus YHR079C, strain IRE1, active compounds read low",0.159 (active)
same,normalized growth,"S. cerevisiae deletion strains, locus YHR082C, strain KSP1, active compounds read low",0.136 (active)
same,normalized growth,"S. cerevisiae deletion strains, locus YHR205W, strain SCH9, active compounds read low",0.0311 (active)
same,normalized growth,"S. cerevisiae deletion strains, locus YIL147C, strain SLN1, active compounds read low",0.848 (active)
same,normalized growth,"S. cerevisiae deletion strains, locus YJL095W, strain BCK1, active compounds read low",0.136 (active)
same,normalized growth,"S. cerevisiae deletion strains, locus YJL128C, strain PBS2, active compounds read low",0.483 (active)
same,normalized growth,"S. cerevisiae deletion strains, locus YJL157C, strain FAR1, active compounds read low",0.113 (active)
same,normalized growth,"S. cerevisiae deletion strains, locus YJR016C, strain ILV3, active compounds read low",0.156 (active)
same,normalized growth,"S. cerevisiae deletion strains, locus YJR066W, strain TOR1 (second series), active compounds read low",0.115 (active)
same,normalized growth,"S. cerevisiae deletion strains, locus YJR066W, strain TOR1, active compounds read low",0.122 (active)
same,normalized growth,"S. cerevisiae deletion strains, locus YKL048C, strain ELM1, active compounds read low",0.136 (active)
same,normalized growth,"S. cerevisiae deletion strains, locus YKL067W, strain YNK1, active compounds read low",0.127 (active)
same,normalized growth,"S. cerevisiae deletion strains, locus YKL101W, strain HSL1, active compounds read low",0.103 (active)
same,normalized growth,"S. cerevisiae deletion strains, locus YKL193C, strain SDS22, active compounds read low",0.761 (active)
same,normalized growth,"S. cerevisiae deletion strains, locus YKL203C, strain TOR2, active compounds read low",0.142 (active)
same,normalized growth,"S. cerevisiae deletion strains, locus YLR113W, strain HOG1, active compounds read low",0.145 (active)
same,normalized growth,"S. cerevisiae deletion strains, locus YLR133W, strain CKI1, active compounds read low",0.127 (active)
same,normalized growth,"S. cerevisiae deletion strains, locus YLR403W, strain SFP1, active compounds read low",0.00467 (active)
same,normalized growth,"S. cerevisiae deletion strains, locus YML070W, strain DAK1, active compounds read low",0.129 (active)
same,normalized growth,"S. cerevisiae deletion strains, locus YMR001C, strain CDC5, active compounds read low",0.449 (active)
same,normalized growth,"S. cerevisiae deletion strains, locus YMR205C, strain PFK2 (second series), active compounds read low",0.118 (active)
same,normalized growth,"S. cerevisiae deletion strains, locus YMR277W, strain FCP1, active compounds read low",0.728 (active)
same,normalized growth,"S. cerevisiae deletion strains, locus YNL006W, strain LST8, active compounds read low",0.158 (active)
same,normalized growth,"S. cerevisiae deletion strains, locus YNL020C, strain ARK1, active compounds read low",0.109 (active)
same,normalized growth,"S. cerevisiae deletion strains, locus YNL161W, strain CBK1, active compounds read low",0.77 (active)
same,normalized growth,"S. cerevisiae deletion strains, locus YNL183C, strain NPR1, active compounds read low",0.131 (active)
same,normalized growth,"S. cerevisiae deletion strains, locus YNL207W, strain RIO2, active compounds read low",0.824 (active)
same,normalized growth,"S. cerevisiae deletion strains, locus YNL222W, strain SSU72, active compounds read low",0.786 (active)
same,normalized growth,"S. cerevisiae deletion strains, locus YNL307C, strain MCK1 (second series), active compounds read low",0.114 (active)
same,normalized growth,"S. cerevisiae deletion strains, locus YOL078W, strain AVO1, active compounds read low",0.76 (active)
same,normalized growth,"S. cerevisiae deletion strains, locus YOL136C, strain PFK27, active compounds read low",0.109 (active)
same,normalized growth,"S. cerevisiae deletion strains, locus YOR061W, strain CKA2, active compounds read low",0.0904 (active)
same,normalized growth,"S. cerevisiae deletion strains, locus YOR119C, strain RIO1, active compounds read low",0.134 (active)
same,normalized growth,"S. cerevisiae deletion strains, locus YOR231W, strain MKK1, active compounds read low",0.14 (active)
same,normalized growth,"S. cerevisiae deletion strains, locus YOR329C, strain SCD5, active compounds read low",0.79 (active)
same,normalized growth,"S. cerevisiae deletion strains, locus YPL031C, strain PHO85, active compounds read low",0.105 (active)
same,normalized growth,"S. cerevisiae deletion strains, locus YPL153C, strain RAD53, active compounds read low",0.103 (active)
same,normalized growth,"S. cerevisiae deletion strains, locus YPL204W, strain HRR25, active compounds read low",0.114 (active)
same,normalized growth,"S. cerevisiae deletion strains, locus YPL209C, strain IPL1, active compounds read low",0.646 (active)
same,normalized growth,"S. cerevisiae deletion strains, locus YPL256C, strain CLN2, active compounds read low",0.17 (active)
same,normalized growth,"S. cerevisiae deletion strains, locus YPR025C, strain CCL1, active compounds read low",0.871 (active)
same,normalized growth,"S. cerevisiae deletion strains, locus YPR106W, strain ISR1, active compounds read low",0.513 (active)
same,normalized growth,"S. cerevisiae deletion strains, locus YPR111W, strain DBF20, active compounds read low",0.724 (active)
same,normalized growth,"S. cerevisiae deletion strains, strain NNK1, active compounds read low",0.106 (active)
same,normalized growth,"S. cerevisiae deletion strains, strain TSCII, active compounds read low",0.39 (active)
